# aSyn 5UTR inh: MLPCN primary screen, SNCA 5' untranslated region; alpha-synuclein 5'UTR reporter, inhibitor activity; inhibition, % (tested at 7.5 µM); actives 0.82% (n = 300,000); AID 1813; in the data active means inhibition above about 60%;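 further: H4 neuroglioblastoma cells stably carrying SNCA 5'UTR luciferase fusion; 0% = DMSO wells and 100% = positive control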
# KLF5 inh: kruppel-like factor 5 inhibition; DLD-1 KLF5 promoter-luciferase reporter, luminescence; inhibition, % at 5 µM; actives 0.23% (n = 290,000);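 active means inhibition above a per-plate limit of that plate's mean compound inhibition plus 3 SD, cut at about 60% in these data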;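 further: 0% = DMSO wells and 100% = LY294002 at 200 µM; higher means less KLF5 promoter-driven luciferase light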
# APP 5UTR inh: APP translation inhibition; inhibition, % at 2 µM; AID 1285; actives 0.82% (n = 190,000); SH-SY5Y APP 5'UTR-luciferase reporter, luminescence;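 active means inhibition above a set limit, derived from the sample mean plus 3 SD, cut at about 45% in these data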
# Ba/F3 V617F tox: loss of viability in JAK2V617F-driven Ba/F3 cells; inhibition, % at 5.6 µM; AID 1446; actives 1.1% (n = 220,000); Ba/F3 EpoR-JAK2V617F viability, ATP luminescence;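 active means inhibition above the campaign mean plus 3 SD over all tested compounds, cut at about 24% in these data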;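 further: cytokine-independent growth of Ba/F3 cells driven by EpoR plus mutant JAK2; 0% = DMSO-treated cells and 100% = JAK inhibitor I control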
# IEC-6 tox: IEC-6 cytotoxicity, counter-screen for KLF5 inhibitors; luminescence viability; inhibition, % at 5 µM; actives 0.78% (n = 290,000);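 further: 0% = plate median of test compound wells and 100% = cytotoxic reference compound wells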
# BaF3 parental: parental Ba/F3 viability inhibition as JAK2V617F counter-screen | inhibition, % at 5.6 µM | actives 1.1% (n = 220,000) | CellTiter-Glo ATP luminescence;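 active means inhibition above a per-campaign cutoff, the mean inhibition of all tested compounds plus 3 SD, cut at about 27% in these data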;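 further: 0% = DMSO wells and 100% = JAK Inhibitor I control wells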
# IEC-6 tox confirm: confirmation of cytotoxic compounds in rat IEC-6 intestinal epithelial cells. actives 63% (n = 1,900). shares compounds with IEC-6 tox. IEC-6 rat intestinal epithelial viability, luminescence. inhibition, % at 5 µM. AID 1907;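 further: 0% = vehicle and 100% = reference cytotoxic drug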
# Starred values were filed as active, the others as inactive; / = no result given. Hits are enriched below; roughly 2.2% of the tested compounds scored in any of these assays. Unless noted, no stated cut-off is given here; in the data, active means inhibition above about 22%; inactive means the rest.
SMILES,aSyn 5UTR inh,KLF5 inh,APP 5UTR inh,Ba/F3 V617F tox,IEC-6 tox,BaF3 parental,IEC-6 tox confirm
Oc1c(C(Nc2cccc(C(F)(F)F)c2)c2cccnc2)ccc2cccnc12 (stereo unspecified),-27,-7,3,-3,-2,3,/
CC1(C)CC(N2CCOCC2)=CC(=[N+]2CCOCC2)C1,-9,-21,-6,-2,-4,5,/
CCc1ccc(CN2CCCC(C(=O)Nc3ccc(-c4cscn4)cc3)C2)o1 (stereo unspecified),14,-13,/,/,-5,/,/
O=C(O)c1cccnc1Nc1ccc(Cl)cc1,-3,-11,-10,28*,34*,33*,23*
CN(C)c1cc(Nc2ccc(O)cc2)c([N+](=O)[O-])c2nonc12,6,-4,/,-1,3,-3,/
O=C1CCC(c2ccc3c(c2)CCC3)=NN1,41,-44,/,/,-3,/,/
CCN(CC)C(=O)Cn1cc(C(=O)C(=O)NCc2ccccn2)c2ccccc21,-9,-16,/,/,-5,/,/
O=C(Cc1ccc(Cl)cc1)NC1CCCN(Cc2ccccc2F)C1 (stereo unspecified),5,-6,/,/,-11,/,/
Nc1cccc(S(=O)(=O)Nc2ccccc2)c1,10,-35,-1,2,-1,2,/
COc1ccccc1NS(=O)(=O)c1ccc(-c2cnc(C3CC3)o2)cc1,-10,58,/,/,84*,/,55*
O=C(Cc1ccc(-n2cccc2)cc1)NCc1ccccc1Cl,-24,-24,5,-1,29*,6,32*
COc1ccc(-n2nnnc2-c2ccccc2)cc1,19,38,89*,80*,52*,68*,50*
CSCCOC(=O)c1[nH]c2c(c1C)C(=O)CC(c1ccco1)C2 (stereo unspecified),33,59,95*,72*,74*,73*,48*
Cc1cc(/C=N/NC(N)=S)c(O)c(/C=N/NC(N)=S)c1,7,-16,/,-2,90*,2,13
CCCCc1c(O)c2ccccc2n(CCCC)c1=O,5,-16,-13,0,4,4,/
O=C(O)c1ccc(N/N=C/c2cccc(C(F)(F)F)c2)cc1,-99,-138,/,/,32*,/,37*
COc1cc(NS(=O)(=O)c2ccc(OC)c(C)c2C)c(OC)cc1Cl,-26,53,65*,57*,35*,51*,52*
Cc1cc(NC(=O)c2ccc([N+](=O)[O-])o2)ccc1NC(=O)c1ccco1,-110,10,79*,83*,87*,78*,25*
CC(C)c1nnc(NC(=O)CC(C)c2ccccc2)s1 (stereo unspecified),-56,-48,/,/,-1,/,/
COc1cc(OC)cc(C(=O)Nc2ccc(N3CCN(C(=O)c4cccs4)CC3)cc2)c1,-180,20,/,/,36*,/,31*
NC(=S)NNc1c(F)c(F)c(F)c(F)c1F,20,23,18,30*,49*,35*,-9
Clc1ccc(OCCN2CCN(c3ncnc4sccc34)CC2)cc1,-4,6,15,66*,26*,73*,10
CCCCCCCCCCCC(=O)c1c(O)cccc1O,8,-7,-3,1,-2,-1,/
O=S(=O)(c1ccc(Cl)cc1)N1CCC(c2nc3ccccc3[nH]2)CC1,76*,3,/,/,31*,/,28*
Cc1ccc(-c2nn(-c3ccccc3)cc2CO)cc1,-104,-55,/,/,3,/,/
SMILES,aSyn 5UTR inh,KLF5 inh,APP 5UTR inh,Ba/F3 V617F tox,IEC-6 tox,BaF3 parental,IEC-6 tox confirm
COc1ccc(OC)c(NC(=O)CC2Oc3ccccc3NC2=O)c1 (stereo unspecified),-38,-21,/,/,2,/,/
CC(C)C[C@@]12C(=O)N(c3cccc(F)c3)C(=O)N1[C@H](c1ccc(Cl)cc1)[C@@H]1C(=O)N(C3CCCCC3)C(=O)[C@@H]12,-2,/,/,/,/,/,/
Clc1cccc(CN2CCN(Cc3ccco3)CC2)c1,-11,-15,/,/,1,/,/
O=C(CSc1nc2ccccc2c(=O)n1Cc1ccccc1)Nc1ccc(Br)cc1C(=O)O,7,8,/,/,34*,/,20
CCOC(=O)C1(Cc2ccccc2C(F)(F)F)CCN(CC(O)CO)CC1 (stereo unspecified),15,-15,-7,0,-6,7,/
CC(=O)Nc1ccc2nc(NC(=O)c3ccc([N+](=O)[O-])o3)sc2c1,-100,-32,/,/,56*,/,13
CC(=O)Nc1cccc(NC(=O)c2ccc(COc3ccccc3)cc2)c1,-142,-130,/,/,3,/,/
COc1cc(OC)cc(C(=O)Oc2c(CN3CCOCC3)cc(Cl)c3cccnc23)c1,92*,23,/,-2,80*,-5,-7
COC(=O)c1ccc(NC(=O)C(=O)c2c[nH]c3ccccc23)cc1,-93,-84,/,/,0,/,/
CCN(c1ccccc1)S(=O)(=O)c1ccc(NC(=O)c2nc(S(C)(=O)=O)ncc2Cl)cc1,2,41,/,/,100*,/,12
Cc1ccc(NC(=O)/C=C/c2ccco2)nc1,-63,30,89*,85*,86*,82*,57*
Cc1ccc2[nH]c(-c3ccccc3)cc(=O)c2c1,89*,57,91*,86*,88*,81*,57*
O=C(Nc1ccc([N+](=O)[O-])cc1)N1CCCCC1,-20,-26,-18,1,1,1,/
Cc1ccc(/C=N/NC(=O)c2ccc3ccccc3c2)s1,-132,48,/,/,82*,/,50*
C=C(C)COc1ccc(-c2n[nH]c(C)c2Oc2ccccc2OC)c(O)c1,-23,-1,10,4,6,3,/
COc1cccc(N2CC(O)=C(c3nc4ccccc4s3)C2=N)c1,-21,29,88*,76*,79*,81*,57*
Cc1ccc2nc(NCc3ccccc3)[nH]c2c1,40,24,10,85*,82*,76*,51*
C/C(=N\Nc1nc2ccccc2[nH]1)c1cc2ccccc2o1,-138,-6,-106,-1,10,2,/
CCOC(=O)C1CCCN(C(=O)c2ccc3nc(-c4cccc(OC)c4)oc3c2)C1 (stereo unspecified),-30,-51,/,/,30*,/,15
O=C(Nc1ccc2c(c1)OCO2)C1CC(=O)N(c2cccc(Cl)c2)C1 (stereo unspecified),-4,-4,/,/,6,/,/
Cc1nc(NC(=O)c2cccnc2Cl)sc1C,-32,/,/,/,/,/,/
O=c1cnc2ccccc2n1Cc1ccc(Br)cc1,-65,-37,/,/,10,/,/
CCn1c(CCNC(=O)c2cccs2)nnc1SCC(=O)NC1CCCCC1,-4,-28,-27,6,25*,2,5
CC1=NN(c2nc3ccccc3[nH]2)C(=O)/C1=C/N(C)C,/,-2,-28,58*,40*,53*,68*
CCOC(=O)c1cc2c(ccn2C)n1Cc1cc(C)ccc1C,-2,-17,20,0,46*,9,25*
